Experimental data: PubChem BioAssay (Tox21)
Records with an inconclusive call do not appear. Activity calls are given as the source filed them. The call rests on the fitted dose curve; in most records, active means well fitted curve in the direction sought with a large enough effect in the repeat runs; inconclusive means weak or mixed curves; inactive means no such curve, though single readings can be large; an effect the other way counts as inactive or inconclusive.

Columns and labels:
[1] = Human pregnane X receptor (PXR) small molecule agonists, qHTS cell viability counter screen (AID 1346977); further: nearly all actives have a fitted effect of over 50% in size
Outline: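 PXR-Luc HepG2, 2,000 cells/well, 5% charcoal-stripped FBS; 5hr settle; cpd 24hr, 37C/5% CO2; CellTiter-Fluor at 23hr, read 1hr later (fluorescence).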

[2] = Caspase-3/7 induction in CHO-K1 cells by small molecules, qHTS cell viability counter screen (AID 1346979); further: nearly all actives have a fitted effect of over 35% in size; further: potency means the concentration at half of the fitted maximal effect
Outline: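 Cells (CHO-K1, wild type) are plated at 1,500 per well and incubated 5hr. Test compounds in DMSO are then pinned in, followed by 16hr at 37C and 5% CO2. Viability is read by CellTiter-Fluor fluorescence after 1hr.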

[3] = Caspase-3/7 induction in CHO-K1 cells by small molecules, qHTS assay (AID 1346980); further: nearly all actives have a fitted effect of over 15% in size
Outline: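 Luminescent Caspase-Glo 3/7 read (30min, room temperature) quantified apoptosis induction. Cells were wild-type CHO-K1, treated with compound for 17hr at 37 C and 5% CO2.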

[4] = Caspase-3/7 induction in HepG2 cells by small molecules, qHTS cell viability counter screen (AID 1346981); further: nearly all actives have a fitted effect of over 30% in size; further: potency means the concentration at half of the fitted maximal effect
Outline: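 Steps: seed 2,000 HepG2 cells per well; incubate 5 hr at 37 C; pin-add compounds in DMSO; incubate 16 hr; add CellTiter-Fluor; after 1 hr at 37 C and 5% CO2, read fluorescence.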

[5] = molecular target: Nuclear receptor subfamily 1 group I member 2 (Rattus norvegicus) (UniProt Q9R1A7); assay: Rat pregnane X receptor (rPXR) activation by small molecules, qHTS assay (AID 1346983); settings: rPXR luciferase reporter cells, One-Glo luminescence, 24 h; hits give high values; further: nearly all actives have a fitted effect of over 20% in size
Outline: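 Luminescent readout (One-Glo luciferase, 30 min room temperature) followed 24 hr compound treatment at 37 C of rPXR cells plated 2,000 per well and preincubated 5hr; qHTS format with compounds delivered in DMSO.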

[6] = molecular target: Voltage-gated inwardly rectifying potassium channel KCNH2 (Homo sapiens) (UniProt Q12809); assay: Human Ether-a-go-go-Related Gene (hERG) channel small molecule antagonists: fluorescence cell-based qHTS assay (AID 1671200);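 further: hERG-expressing U2OS cells given a thallium stimulus after FluxOR II dye loading; series mostly up to about 77 µM; nearly all actives have a fitted effect of over 50% in size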
Outline: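 Channel function was assessed by thallium flux. Cells seeded the previous day and kept at 37 C took up FluxOR II dye over 1 h in the dark at room temperature, then sat another 10 min before stimulation.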

[7] = Caspase-3/7 induction in HepG2 cells by small molecules, qHTS assay (AID 1346978); further: nearly all actives have a fitted effect of over 15% in size
Outline: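 Caspase-3/7 induction was measured by Caspase-Glo 3/7 luminescence (30 min, room temperature) after a 17 hr compound exposure of wild-type HepG2 cells seeded at 2,000 per well and pre-incubated 5 hr.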

[8] = molecular target: Nuclear receptor subfamily 1 group I member 2 (Homo sapiens) (UniProt O75469); assay: Human pregnane X receptor (PXR) small molecule agonists, qHTS assay (AID 1346982); further: nearly all actives have a fitted effect of over 35% in size; further: potency means the concentration at half of the fitted maximal effect
Outline: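 Agonist mode qHTS: PXR-Luc HepG2 cells plated 5 hr before DMSO-dissolved compounds were pinned in, cultured 24 hr at 37 C, 5% CO2; ONE-Glo luminescence readout.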

[9] = molecular target: Cytochrome P450 2D6 (Homo sapiens) (UniProt P10635); assay: Cytochrome P450 Family 2 Subfamily D Member 6 (CYP2D6) small molecule antagonists: luciferase reporter qHTS assay (AID 1671196); further: nearly all actives have a fitted effect of over 50% in size; further: potency means the concentration at half of the fitted maximal effect
Outline: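 P450-Glo format: CYP2D6 converts a proluciferin substrate to luciferin in an NADPH-driven reaction lasting 1 h at room temperature. Light output, proportional to CYP2D6 activity, reflects interference by test chemicals.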

[10] = molecular target: Cytochrome P450 2C19 (Homo sapiens) (UniProt P33261); assay: Cytochrome P450 Family 2 Subfamily C Member 19 (CYP2C19) small molecule antagonists: luciferase reporter qHTS assay (AID 1671197); further: nearly all actives have a fitted effect of over 65% in size; further: potency means the concentration at half of the fitted maximal effect
Outline: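 Enzyme-substrate mix with proluciferin substrate (P450-Glo CYP2C19 system) preincubated with compounds 10 min at room temperature; NADPH regeneration solution added, 37C for 1 h; detection reagent stops reaction, luminescence read after 20 min. Ketoconazole positive control.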

[11] = molecular target: Cytochrome P450 1A2 (Homo sapiens) (UniProt P05177); assay: Cytochrome P450 Family 1 Subfamily A Member 2 (CYP1A2) small molecule antagonists: luciferase reporter qHTS assay (AID 1671199); further: nearly all actives have a fitted effect of over 50% in size; further: potency means the concentration at half of the fitted maximal effect
Outline: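 Inhibition of CYP1A2 conversion of proluciferin to luciferin, detected by luminescence. Reaction run 1 h at room temperature with NADPH regeneration after brief compound preincubation.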

[12] = molecular target: Cytochrome P450 3A4 (Homo sapiens) (UniProt P08684); assay: Cytochrome P450 Family 3 Subfamily A Member 4 (CYP3A4) small molecule antagonists: luciferase reporter qHTS assay (AID 1671201); further: nearly all actives have a fitted effect of over 50% in size; further: potency means the concentration at half of the fitted maximal effect
Outline: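 Compounds in DMSO were pin-transferred onto CYP3A4 enzyme-substrate mix and held 10 min at room temperature. NADPH regenerating solution started the reaction for 1 h; luciferin detection reagent stopped it, and luminescence was read after 20 min.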

[13] = molecular target: Cytochrome P450 2C9 (Homo sapiens) (UniProt P11712); assay: Cytochrome P450 Family 2 Subfamily C Member 9 (CYP2C9) small molecule antagonists: luciferase reporter qHTS assay (AID 1671198); further: nearly all actives have a fitted effect of over 50% in size; further: potency means the concentration at half of the fitted maximal effect
Outline: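 Enzyme-substrate mix preincubated with compound 10 min at room temperature; reaction started with NADPH regeneration solution, 1 h 37C. Luminescent luciferin product read after 20 min detection reagent.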

[14] = molecular target: Nuclear receptor subfamily 1 group I member 2 (Homo sapiens) (UniProt O75469); assay: CYP3A4 induction through human pregnane X receptor (PXR) by small molecules, qHTS assay (AID 1346984); further: nearly all actives have a fitted effect of over 40% in size
Outline: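 Steps: seed DPX-2 cells, 5 hr at 37C; pin-transfer compounds; 24 hr at 37C; add Luciferin-IPA (3uM final), 3 hr at 37C; add One-Glo, 30 min RT; read luminescence.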

[15] = molecular target: Nuclear receptor subfamily 1 group I member 2 (Homo sapiens) (UniProt O75469); assay: Human pregnane X receptor (PXR) activation by small molecules, qHTS assay (AID 1346985); further: nearly all actives have a fitted effect of over 40% in size; further: potency means the concentration at half of the fitted maximal effect
Outline: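 DPX-2 cells (HepG2 co-transfected with a PXR response element and a CYP3A4-promoter luciferase construct) were seeded at 2,000 per well, rested 5 hr at 37C, then exposed to DMSO-dissolved compounds for 24 hr. Activation was read as luciferase luminescence.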
On the % scale 0 is the no-effect control and ±100 the full control effect.

Sequence of Cytochrome P450 1A2 (Homo sapiens) (P05177 whole entry, looked up): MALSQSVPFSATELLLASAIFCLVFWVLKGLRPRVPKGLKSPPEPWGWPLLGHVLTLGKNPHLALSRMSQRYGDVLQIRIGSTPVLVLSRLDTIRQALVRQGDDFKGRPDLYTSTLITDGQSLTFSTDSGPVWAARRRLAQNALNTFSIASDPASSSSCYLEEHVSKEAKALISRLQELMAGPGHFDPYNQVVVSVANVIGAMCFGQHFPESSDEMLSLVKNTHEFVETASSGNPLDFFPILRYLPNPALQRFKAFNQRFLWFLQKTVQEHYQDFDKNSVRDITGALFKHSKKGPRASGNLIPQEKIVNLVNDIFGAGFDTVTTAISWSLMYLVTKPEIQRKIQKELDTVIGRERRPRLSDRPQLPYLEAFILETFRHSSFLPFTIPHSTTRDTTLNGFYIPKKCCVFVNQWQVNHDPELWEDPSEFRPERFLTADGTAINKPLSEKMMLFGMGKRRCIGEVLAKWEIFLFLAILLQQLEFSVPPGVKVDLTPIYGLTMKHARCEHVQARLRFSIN
Sequence of Nuclear receptor subfamily 1 group I member 2 (Homo sapiens) (O75469 whole entry, looked up): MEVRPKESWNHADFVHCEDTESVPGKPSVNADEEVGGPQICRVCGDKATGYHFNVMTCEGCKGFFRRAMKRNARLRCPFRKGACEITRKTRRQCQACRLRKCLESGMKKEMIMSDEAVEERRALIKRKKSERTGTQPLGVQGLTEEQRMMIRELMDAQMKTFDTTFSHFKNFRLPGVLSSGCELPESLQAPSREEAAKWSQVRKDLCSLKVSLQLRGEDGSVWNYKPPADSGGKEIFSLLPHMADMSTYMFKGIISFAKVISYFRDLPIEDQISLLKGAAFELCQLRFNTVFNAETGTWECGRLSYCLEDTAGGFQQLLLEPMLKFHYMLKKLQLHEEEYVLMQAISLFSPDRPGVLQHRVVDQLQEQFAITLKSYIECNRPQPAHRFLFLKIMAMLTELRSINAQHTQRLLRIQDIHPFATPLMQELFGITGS
Sequence of Cytochrome P450 3A4 (Homo sapiens) (P08684 whole entry, looked up): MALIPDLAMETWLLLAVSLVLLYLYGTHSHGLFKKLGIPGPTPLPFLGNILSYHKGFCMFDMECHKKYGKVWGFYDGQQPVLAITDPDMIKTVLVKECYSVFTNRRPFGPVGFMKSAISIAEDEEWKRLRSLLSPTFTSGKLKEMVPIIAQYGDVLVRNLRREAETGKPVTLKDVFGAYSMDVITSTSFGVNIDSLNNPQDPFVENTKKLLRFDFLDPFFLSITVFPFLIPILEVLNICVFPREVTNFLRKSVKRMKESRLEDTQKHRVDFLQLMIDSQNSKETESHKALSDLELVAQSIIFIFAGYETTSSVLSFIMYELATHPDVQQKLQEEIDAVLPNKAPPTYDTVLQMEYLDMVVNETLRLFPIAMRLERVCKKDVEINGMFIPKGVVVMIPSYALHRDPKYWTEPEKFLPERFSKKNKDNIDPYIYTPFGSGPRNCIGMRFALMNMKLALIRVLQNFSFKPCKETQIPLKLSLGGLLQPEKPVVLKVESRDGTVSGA
Sequence of Cytochrome P450 2C9 (Homo sapiens) (P11712 whole entry, looked up): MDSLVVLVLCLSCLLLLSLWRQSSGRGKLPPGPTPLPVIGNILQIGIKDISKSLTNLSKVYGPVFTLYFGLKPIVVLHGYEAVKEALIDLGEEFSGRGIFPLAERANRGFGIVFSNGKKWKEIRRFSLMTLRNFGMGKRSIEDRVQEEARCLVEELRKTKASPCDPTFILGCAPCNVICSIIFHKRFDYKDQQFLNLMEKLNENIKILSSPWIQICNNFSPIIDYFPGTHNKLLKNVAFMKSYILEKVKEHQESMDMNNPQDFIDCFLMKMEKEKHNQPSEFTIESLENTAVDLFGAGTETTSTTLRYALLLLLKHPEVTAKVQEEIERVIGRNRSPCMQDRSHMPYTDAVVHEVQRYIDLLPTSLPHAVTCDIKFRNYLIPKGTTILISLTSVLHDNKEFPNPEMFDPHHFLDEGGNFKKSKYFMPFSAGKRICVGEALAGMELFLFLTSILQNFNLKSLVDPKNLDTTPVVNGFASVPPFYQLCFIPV
Sequence of Cytochrome P450 2C19 (Homo sapiens) (P33261 whole entry, looked up): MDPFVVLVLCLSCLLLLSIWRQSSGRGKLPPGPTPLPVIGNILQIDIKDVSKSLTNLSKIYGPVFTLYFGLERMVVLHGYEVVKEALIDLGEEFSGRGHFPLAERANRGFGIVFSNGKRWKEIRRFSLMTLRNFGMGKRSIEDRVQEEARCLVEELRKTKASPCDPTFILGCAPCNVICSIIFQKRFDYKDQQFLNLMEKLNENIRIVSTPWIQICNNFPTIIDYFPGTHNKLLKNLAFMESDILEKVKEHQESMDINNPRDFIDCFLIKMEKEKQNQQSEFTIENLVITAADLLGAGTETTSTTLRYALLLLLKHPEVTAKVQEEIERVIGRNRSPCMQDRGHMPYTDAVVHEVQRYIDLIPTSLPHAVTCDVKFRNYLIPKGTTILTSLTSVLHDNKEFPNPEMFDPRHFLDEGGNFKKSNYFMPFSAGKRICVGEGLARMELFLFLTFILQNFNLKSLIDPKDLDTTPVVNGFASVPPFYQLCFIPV
Sequence of Cytochrome P450 2D6 (Homo sapiens) (P10635 whole entry, looked up): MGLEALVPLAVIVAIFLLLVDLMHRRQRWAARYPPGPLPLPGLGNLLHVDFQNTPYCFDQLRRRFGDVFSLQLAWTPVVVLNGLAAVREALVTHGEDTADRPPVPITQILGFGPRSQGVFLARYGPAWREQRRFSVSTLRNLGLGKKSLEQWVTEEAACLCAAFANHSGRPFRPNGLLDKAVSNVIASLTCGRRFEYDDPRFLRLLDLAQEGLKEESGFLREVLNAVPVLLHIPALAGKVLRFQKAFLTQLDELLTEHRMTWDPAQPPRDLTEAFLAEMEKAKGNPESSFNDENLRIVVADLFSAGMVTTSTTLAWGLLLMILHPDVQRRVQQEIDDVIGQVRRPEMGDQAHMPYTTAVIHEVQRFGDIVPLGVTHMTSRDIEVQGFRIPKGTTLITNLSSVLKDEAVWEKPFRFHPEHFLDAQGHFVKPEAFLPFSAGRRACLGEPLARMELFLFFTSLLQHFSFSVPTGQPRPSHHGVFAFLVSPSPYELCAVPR
Sequence of Nuclear receptor subfamily 1 group I member 2 (Rattus norvegicus) (Q9R1A7 whole entry, looked up): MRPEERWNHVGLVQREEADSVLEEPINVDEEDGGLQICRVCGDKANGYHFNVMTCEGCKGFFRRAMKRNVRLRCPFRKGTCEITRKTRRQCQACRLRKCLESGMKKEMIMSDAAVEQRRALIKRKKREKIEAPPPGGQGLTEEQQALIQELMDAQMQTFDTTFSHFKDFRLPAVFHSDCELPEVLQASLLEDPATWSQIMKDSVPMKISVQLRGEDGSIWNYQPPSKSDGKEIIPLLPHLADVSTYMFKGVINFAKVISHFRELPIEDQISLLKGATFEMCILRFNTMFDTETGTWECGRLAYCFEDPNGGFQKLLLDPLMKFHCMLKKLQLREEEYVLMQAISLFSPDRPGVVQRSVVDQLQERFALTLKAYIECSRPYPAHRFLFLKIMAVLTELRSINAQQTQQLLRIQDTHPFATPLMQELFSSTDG
Sequence of Voltage-gated inwardly rectifying potassium channel KCNH2 (Homo sapiens) (Q12809 whole entry, looked up): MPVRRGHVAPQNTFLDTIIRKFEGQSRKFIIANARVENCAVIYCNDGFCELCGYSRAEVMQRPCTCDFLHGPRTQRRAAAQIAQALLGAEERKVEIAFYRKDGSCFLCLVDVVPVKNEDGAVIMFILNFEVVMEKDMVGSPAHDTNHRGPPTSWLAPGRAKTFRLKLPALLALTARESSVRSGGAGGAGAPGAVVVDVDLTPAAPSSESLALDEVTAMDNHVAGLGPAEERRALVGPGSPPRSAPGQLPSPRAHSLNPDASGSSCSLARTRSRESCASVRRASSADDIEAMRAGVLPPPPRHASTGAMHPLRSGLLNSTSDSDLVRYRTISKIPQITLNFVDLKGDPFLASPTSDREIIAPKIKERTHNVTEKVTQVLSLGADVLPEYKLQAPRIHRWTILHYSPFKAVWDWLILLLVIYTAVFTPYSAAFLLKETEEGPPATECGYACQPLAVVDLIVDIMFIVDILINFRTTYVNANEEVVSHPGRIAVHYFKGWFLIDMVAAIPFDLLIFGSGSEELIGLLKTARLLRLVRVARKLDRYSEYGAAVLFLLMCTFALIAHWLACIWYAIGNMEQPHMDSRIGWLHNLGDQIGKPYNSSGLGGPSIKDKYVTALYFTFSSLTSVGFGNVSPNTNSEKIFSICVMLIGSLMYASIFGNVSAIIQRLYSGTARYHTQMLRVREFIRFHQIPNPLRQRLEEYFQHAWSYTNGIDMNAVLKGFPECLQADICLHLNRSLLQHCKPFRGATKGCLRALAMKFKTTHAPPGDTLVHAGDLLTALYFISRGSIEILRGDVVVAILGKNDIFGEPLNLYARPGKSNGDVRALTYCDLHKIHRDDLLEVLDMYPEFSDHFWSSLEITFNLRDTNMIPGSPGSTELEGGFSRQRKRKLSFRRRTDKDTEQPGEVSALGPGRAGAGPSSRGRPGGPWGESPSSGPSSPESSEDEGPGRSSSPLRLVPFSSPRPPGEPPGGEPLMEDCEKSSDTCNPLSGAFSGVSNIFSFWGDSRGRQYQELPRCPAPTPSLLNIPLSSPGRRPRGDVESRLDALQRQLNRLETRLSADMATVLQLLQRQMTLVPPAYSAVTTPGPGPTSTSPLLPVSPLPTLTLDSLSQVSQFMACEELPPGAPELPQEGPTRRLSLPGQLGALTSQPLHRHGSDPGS

O=C(NCC(O)CO)c1c(I)c(C(=O)NCC(O)CO)c(I)c(N(CCO)C(=O)CO)c1I (stereo unspecified)
inactive: Potency [1] | Potency [2] | outcome [3] | Potency [4] | max activation [5] -4.62% | Potency [6]

Brc1ccc(-c2ccccc2)cc1
active: Potency [11] 6.31 µM
inactive: Potency [7] | Potency [2] | outcome [3] | Potency [4] | Potency [8] | Potency [9] | Potency [10] | Potency [6] | Potency [12]

CN=C(NC#N)Nc1ccc(C2=NNC(=O)CC2C)cc1 (stereo unspecified)
inactive: Potency [1] | Potency [2] | outcome [3] | Potency [8] | Potency [9] | Potency [10] | Potency [13] | Potency [11] | Potency [6] | Potency [12]

CC(=O)CCCCn1c(=O)c2c(ncn2C)n(C)c1=O
inactive: Potency [7] | Potency [2] | outcome [3] | Potency [4] | Potency [8] | max activation [5] -1.72% | Potency [14] | Potency [15] | Potency [10] | Potency [13] | Potency [11] | Potency [6] | Potency [12]

CCCC(=O)C(C)=O
inactive: Potency [1] | Potency [2] | outcome [3] | Potency [9] | Potency [6]

COc1ccc(C2CNC(=O)C2)cc1OC1CCCC1 (stereo unspecified)
inactive: Potency [1] | Potency [2] | Potency [4] | max activation [5] -2.12% | Potency [10] | Potency [13] | Potency [6] | Potency [12]
active: Potency [11] 13.8 µM

COP(=O)(OC)OC(c1ccc(Cl)cc1)P(=O)(OC)OC (stereo unspecified)
inactive: Potency [7] | Potency [2] | outcome [3] | Potency [4] | Potency [8] | max activation [5] 4.37% | Potency [14] | Potency [15] | Potency [9] | Potency [10] | Potency [13] | Potency [11] | Potency [6] | Potency [12]

O=S(=O)(O)c1ccc2cc(O)c(S(=O)(=O)O)cc2c1
inactive: Potency [1] | Potency [2] | outcome [3] | Potency [10] | Potency [13] | Potency [11] | Potency [6] | Potency [12]

CCCOC(=O)C(C)O (stereo unspecified)
active: Potency [11] 40.8 µM
inactive: Potency [1] | Potency [2] | Potency [4] | Potency [13] | Potency [6] | Potency [12]

CCn1ccc(NS(=O)(=O)c2ccc(N)cc2)nc1=O
inactive: Potency [1] | Potency [2] | outcome [3] | Potency [4] | Potency [9] | Potency [10] | Potency [13] | Potency [11] | Potency [6] | Potency [12]

CC(=O)NCc1c(I)c(NC(C)=O)c(I)c(C(=O)O)c1I
inactive: Potency [1] | outcome [3] | Potency [4] | max activation [5] -0.535% | Potency [14] | Potency [15] | Potency [13] | Potency [11] | Potency [6] | Potency [12]

CCN(C)C(=O)Oc1cccc([C@H](C)N(C)C)c1
inactive: Potency [1] | Potency [2] | outcome [3] | Potency [8] | max activation [5] 7.36% | Potency [15] | Potency [10] | Potency [11] | Potency [6] | Potency [12]

CCCCNC1CC(C)(C)NC(C)(C)C1
inactive: Potency [7] | Potency [2] | outcome [3] | Potency [4] | Potency [8] | Potency [10] | Potency [13] | Potency [6] | Potency [12]
active: Potency [9] 28.3 µM

Cc1ccc2ccc(Cl)cc2n1
active: Potency [11] 15.5 µM
inactive: Potency [1] | Potency [2] | outcome [3] | Potency [10] | Potency [13] | Potency [6] | Potency [12]

On1nnc2ccccc21
inactive: Potency [7] | Potency [2] | outcome [3] | Potency [4] | Potency [8] | Potency [10] | Potency [13] | Potency [6] | Potency [12]
active: Potency [9] 35.6 µM

Cc1ccccc1N=O
inactive: Potency [1] | Potency [2] | outcome [3] | Potency [9] | Potency [10] | Potency [13] | Potency [6]
active: Potency [11] 41 µM | Potency [12] 36.5 µM

COc1nccnc1NS(=O)(=O)c1ccc(N)cc1
inactive: Potency [1] | Potency [2] | outcome [3] | Potency [8] | max activation [5] 3.09% | Potency [14] | Potency [15] | Potency [9] | Potency [10] | Potency [13] | Potency [11] | Potency [6] | Potency [12]

COc1cc(C(=S)N2CCOCC2)cc(OC)c1OC
inactive: Potency [1] | Potency [2] | outcome [3] | Potency [8] | max activation [5] -2.22% | Potency [14] | Potency [15] | Potency [9] | Potency [13] | Potency [11] | Potency [6] | Potency [12]
active: Potency [10] 21.9 µM

COc1ccc2c(c1OC)C(=O)O[C@@H]2[C@H]1c2c(cc3c(c2OC)OCO3)CCN1C
inactive: Potency [7] | outcome [3] | max activation [5] 8.04% | Potency [14] | Potency [11] | Potency [6]
active: Potency [2] 13.3 µM | Potency [4] 15 µM | Potency [8] 11.9 µM | Potency [15] 22.4 µM | Potency [9] 11 µM | Potency [10] 1.38 µM | Potency [13] 0.871 µM

CO[C@@H]1[C@@H](OC(N)=O)[C@@H](O)[C@H](Oc2ccc3c(O)c(NC(=O)c4ccc(O)c(CC=C(C)C)c4)c(=O)oc3c2C)OC1(C)C
active: Potency [13] 11 µM
inactive: Potency [1] | Potency [2] | Potency [4] | Potency [8] | max activation [5] -3.79% | Potency [14] | Potency [15] | Potency [9] | Potency [11] | Potency [6] | Potency [12]

C=C(C)C(=O)OCCN(CC)CC
inactive: Potency [7] | Potency [2] | outcome [3] | Potency [4] | Potency [8] | Potency [9] | Potency [10] | Potency [13] | Potency [6] | Potency [12]
active: Potency [11] 35.5 µM
